The experiment in a line: LNCaP cell loss by flow event count, confirmation, cytotoxicity control for prostate differentiation activator project, single point (AID 1076).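 Also: counts scatter-gated live cells after medium removal discards detached dead cells.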 The settings on record: flow cytometry event count, 4 d, stronger effect = lower value.

41 compounds from PubChem BioAssay AID1076 (NMMLSC, 2008) can be followed below.

Activity calls are given as the source filed them.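 The calls were made as follows: active = cell event count below 40, meaning activity score above 60 where score is 100 minus count; inactive = the rest.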

On to `CCOC(=O)N1CCN(S(=O)(=O)c2ccc(C(=O)Nc3nc4ccccc4s3)cc2)CC1`, for which the cell event count runs as follows: (at 100 µM) 145 (inactive); (event count, at 10 µM) 172.

Consider `CCOC(=O)N1CCC(NC(=O)c2cc3c(-c4ccc(Cl)cc4)nn(C)c3s2)CC1`, for which the cell event count runs as follows: (at 100 µM) 342 (inactive); (event count, at 10 µM) 118.

Take `COc1ccccc1N1CCN(Cc2cc(Br)c(O)c3ncccc23)CC1`: the cell event count reads like this: (at 100 µM) 17 (active); (event count, at 10 µM) 35.5.

Take `Cc1ccc(CN2CCSc3ccc(C(=O)N4CCN(c5ncccn5)CC4)cc32)cc1`: the cell event count is 129 (inactive) (at 100 µM) and 266 (event count, at 10 µM).

`N=c1n(CCN2CCCCC2)c2ccccc2n1CC(O)COc1ccccc1` (configuration not stated): the cell event count is 20 (inactive) (at 100 µM) and 178 (event count, at 10 µM).

Turning to `COc1ccc(-n2nnnc2SCC(=O)c2ccc(O)c(O)c2)cc1`, the cell event count (at 100 µM) was 9 (inactive) and the cell event count (event count, at 10 µM) was 205.

In the case of `COc1ccc(Cc2n[nH]c(=O)c3ccccc23)cc1OC`, the cell event count by setting is: (at 100 µM) 207 (inactive); (event count, at 10 µM) 111.

Regarding `CCc1ccc(-c2nc(CN3CCC(C(=O)NCc4ccco4)CC3)c(C)o2)cc1`, the cell event count (at 100 µM) is 25 (inactive) and the cell event count (event count, at 10 µM) turned out to be 172.

For `O=S(=O)(Nc1cccc2ncccc12)c1cccs1`, the cell event count is 42 (inactive) (at 100 µM) and 78.5 (event count, at 10 µM).

On to `CCc1ccc(-c2nc(CN3CCC(C(=O)NCc4ccccc4OC)CC3)c(C)o2)cc1`, for which the cell event count is, setting by setting: (at 100 µM) 49 (inactive); (event count, at 10 µM) 190.

As for `COc1ccc(CCNC(=O)C2CCCN(Cc3nc(-c4cccc(Cl)c4)oc3C)C2)cc1OC` (configuration not stated), the cell event count was 21 (inactive) (at 100 µM) and 247 (event count, at 10 µM).

On to `COc1ccc(CCNC(=O)C2CCN(Cc3nc(-c4ccccc4F)oc3C)CC2)cc1OC`, for which the cell event count is 524 (inactive) (at 100 µM) and 478 (event count, at 10 µM).

As to `Cc1ccccc1-c1nc(CN2CCC(C(=O)NCCCN3CCOCC3)CC2)c(C)o1`, the cell event count runs as follows: (at 100 µM) 38 (inactive); (event count, at 10 µM) 126.

`CCOC(=O)N1CCN(C(=O)CCc2c(C)nc3c(c(C)nn3-c3ccc(C)c(C)c3)c2C)CC1`: the cell event count (at 100 µM) is 5 (inactive) and the cell event count (event count, at 10 µM) amounted to 222.

Regarding `C=C(C)Cn1c(-c2ccccc2)nc2ccccc21`, the cell event count was 16 (inactive) (at 100 µM) and 106 (event count, at 10 µM).

Turning to `Cc1oc(-c2ccc(Cl)cc2)nc1CN1CCC(C(=O)NCCCN2CCOCC2)CC1`, the cell event count is 12 (inactive) (at 100 µM) and 119 (event count, at 10 µM).

Take `Cc1oc(-c2ccc(Cl)cc2)nc1CN1CCC(C(=O)N2CCN(Cc3ccccc3)CC2)CC1`: the cell event count is, setting by setting: (at 100 µM) 3 (inactive); (event count, at 10 µM) 224.

For `Cc1ccc(CNc2nc3ccccc3n3nnnc23)cc1`, the cell event count reads like this: (at 100 µM) 245 (inactive); (event count, at 10 µM) 196.

For the compound `Oc1c(CN2CCCCC2)cc(COCc2ccccc2)c2cccnc12`, the cell event count runs as follows: (at 100 µM) 35 (inactive); (event count, at 10 µM) 92.

Turning to `COC(=O)c1[nH]c2c(c1C)C(=O)CCC2`, the cell event count is, setting by setting: (at 100 µM) 387 (inactive); (event count, at 10 µM) 252.

For `COC(=O)c1ccccc1S(=O)(=O)N(Cc1cc2cc3c(cc2[nH]c1=O)OCO3)C1CCCCC1`, the cell event count (at 100 µM) was 8 (inactive) and the cell event count (event count, at 10 µM) was found to be 103.

Take `CCCS(=O)(=O)N1CCCC(C(=O)NCCCN2CCN(c3cccc(Cl)c3)CC2)C1` (configuration not stated): the cell event count is, setting by setting: (at 100 µM) 53 (inactive); (event count, at 10 µM) 114.

Take `Cc1ccc(Nc2cc(=O)n(C3CCCCC3)c(=O)[nH]2)cc1C`: the cell event count runs as follows: (at 100 µM) 3 (active); (event count, at 10 µM) 62.5.

As for `Cc1cccc(OCCn2c(=O)n(C)c3ccccc32)c1`, the cell event count is, setting by setting: (at 100 µM) 15 (inactive); (event count, at 10 µM) 136.

With `CCOC(=O)N1CCC(=C2c3ccc(Cl)cc3CCc3cccnc32)CC1`, the cell event count was 7 (inactive) (at 100 µM) and 192 (event count, at 10 µM).

As for `CCN(CCNC(=O)C1CCN(Cc2nc(-c3ccc(Cl)cc3)oc2C)CC1)c1ccccc1`, the cell event count is, setting by setting: (at 100 µM) 24 (inactive); (event count, at 10 µM) 391.

On to `CCN1C=C(Cc2cccs2)C2=C(C1)C(c1cccs1)C(C#N)=C(N)O2` (configuration not stated), for which the cell event count is 40 (inactive) (at 100 µM) and 200 (event count, at 10 µM).

For the compound `Cc1cc(N2CCN(C)CC2)nc2ccc(NC(=O)c3ccc4c(c3)OCO4)cc12`, the cell event count (at 100 µM) was 57 (inactive) and the cell event count (event count, at 10 µM) was 278.

Regarding `CCOC(=O)N1CCC(NC(=O)c2cc3c(-c4ccc(OC)c(OC)c4)nn(C)c3s2)CC1`, the cell event count is, setting by setting: (at 100 µM) 151 (inactive); (event count, at 10 µM) 398.

Consider `Cc1ccccc1Cn1cnc2c(cnn2C(C)(C)C)c1=O`, for which the cell event count (at 100 µM) was 13 (inactive) and the cell event count (event count, at 10 µM) stood at 85.

For the compound `COc1ccc(-c2cc(C(F)(F)F)nc(N3CCN(Cc4ccccc4)CC3)n2)cc1OC`, the cell event count (at 100 µM) is 152 (inactive) and the cell event count (event count, at 10 µM) was 376.

Take `CCOC(=O)C1CCN(c2nc3ccccc3nc2C(C#N)C(=O)OCCOC)CC1` (configuration not stated): the cell event count is 17 (inactive) (at 100 µM) and 108 (event count, at 10 µM).

As for `CN1C(=O)c2ccc(S(=O)(=O)c3ccc(C(=O)O)cc3)cc2C1=O`, the cell event count reads like this: (at 100 µM) 195 (inactive); (event count, at 10 µM) 166.

As for `COc1ccc2nc3oc(C(=O)NCc4cccs4)cc3cc2c1`, the cell event count is 307 (inactive) (at 100 µM) and 304 (event count, at 10 µM).

In the case of `O=C(Nc1cccc(Cl)c1)N1CCN(Cc2ccccc2)CC1`, the cell event count runs as follows: (at 100 µM) 42 (inactive); (event count, at 10 µM) 132.

As for `COCCCN(C(=O)Nc1ccccc1)C(C)c1ccncc1` (configuration not stated), the cell event count is, setting by setting: (at 100 µM) 238 (inactive); (event count, at 10 µM) 387.

For the compound `c1cncc(-c2nc3ccccc3o2)c1`, the cell event count is 49 (inactive) (at 100 µM) and 89.5 (event count, at 10 µM).

For `Cc1oc(-c2ccccc2F)nc1CN1CCC(C(=O)NCCC2=CCCCC2)CC1`, the cell event count by setting is: (at 100 µM) 17 (inactive); (event count, at 10 µM) 402.

As to `COc1cc(C(=O)NCc2nnc(SCC(=O)NCc3ccccc3)o2)cc(OC)c1OC`, the cell event count is 104 (inactive) (at 100 µM) and 134 (event count, at 10 µM).

Turning to `COc1ccc(-n2c(C)nc3c(cnn3-c3ccc(Cl)cc3)c2=O)cc1`, the cell event count reads like this: (at 100 µM) 45 (inactive); (event count, at 10 µM) 84.

Regarding `CCS(=O)(=O)N1CCC(C(=O)NCCCN2CCN(c3ccccc3F)CC2)CC1`, the cell event count runs as follows: (at 100 µM) 135 (inactive); (event count, at 10 µM) 70.5.
